From PubChem
BCR signal inh: chronic active BCR signaling inhibition. ABC-DLBCL IkBa-CBG/CBR reporter, luminescence ratio, 4 h. Potency, µM (series often up to 46.1 µM), for the others: at the top dose activity change, negative = inhibition, hits mostly inhibitors. hit rate 0.05% among 340,000; active means well fitted inhibition curve with a large enough effect in the signal ratio, with a control signal flat, not every such curve was filed as active; inconclusive means small, poorly fitted or top-dose-only effect, or effect the other way, or a change in a side signal; the % refers to the signal ratio;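 further: potency means the concentration at half of the fitted maximal effect; plate controls were basal doxycycline-induced cells for no effect and cells given 10 µM MG132 for full effect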
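Cell line TMD8 (human ABC DLBCL), stably expressing tet-inducible CBG68-IkBa fusion and CBR; IMDM/0.5% FBS; cpd up to 46 uM; dox induction, 4 h, 37C/5% CO2; dual luminescence; green/red ratio; MG132 control.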
TDP1 cell CPT: growth inhibition of DT40 Tdp1-/-;hTDP1 cells with camptothecin (screen for TDP1 inhibitors). chicken DT40 Tdp1-/-;hTDP1 cells + 20 nM CPT, ATP luminescence, 48 h. Potency, µM (doses to about 46.2 µM), for inactives: at the highest dose activity change, negative = growth inhibition, actives largely listed as inhibitors. hit rate 12% among 420,000. AID 686979; further: potency means the concentration at half of the fitted maximal effect; on the % scale 0 is the no-effect control and ±100 the full control effect; nearly all actives have a fitted effect of over 55% in size
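Chicken DT40 Tdp1-/- cells stably complemented with human TDP1 were seeded at 400 cells/well in medium containing 20 nM camptothecin, exposed to pin-transferred compounds, and grown at 37 °C for at least 48 hr. Viability was read as ATP luminescence.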
MCF10A rerep: DNA re-replication induction in MCF 10a cells; hit rate 2.9% among 350,000; AID 624296; MCF 10A DNA re-replication, Hoechst nuclear intensity, 48 h; Potency, µM (top dose mostly 46.1 µM), without a hit: at the highest dose activity, positive = re-replication, hits mostly activators; further: potency means the concentration at half of the fitted maximal effect; % of control where 0% means no effect; nearly all actives have a fitted effect of over 50% in size
IL1B secr inh: inflammasome signaling inhibition, IL-1 beta readout | hit rate 4.7% among 360,000 | activity change, % at 57.5 µM | THP-1 LPS/ATP IL-1B secretion, AlphaLISA, 16 h; stronger effect = lower value | AID 743279; in the data active means activity change below about -50%; inconclusive means mostly about -30% to -49%; further: on the % scale 0 is the no-effect control and ±100 the full control effect
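THP-1 cells pretreated 1 hr with compounds (up to 57.5 uM final), then stimulated with LPS (250 ng/mL final) plus ATP (1.25 mM final); secreted IL-1B measured by AlphaLISA after 16 hr, decreased signal indicating inhibition.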
SW480 rerep: induces DNA re-replication in SW480 colon adenocarcinoma cells. SW480 DNA re-replication, Hoechst DNA content imaging, 48 h. Potency, µM (series often up to 46.1 µM), without a hit: top-dose re-replication activation, actives largely listed as activators. hit rate 1.8% among 340,000. AID 624297; further: potency means the concentration at half of the fitted maximal effect; % of control where 0% means no effect; nearly all actives have a fitted effect of over 55% in size
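Hoechst fluorescence of nuclei (405 nm excitation, 500-530 nm emission) measured by plate-scanning imager after 48 hr compound exposure at 37 C; re-replication scored as increased number of nuclei with elevated intensity.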
TDP1 cell noCPT: qHTS for Inhibitors of human tyrosyl-DNA phosphodiesterase 1 (TDP1): qHTS in cells in absence of CPT | DT40 Tdp1-/- hTDP1 cells, no CPT, ATP luminescence, 48 h | Potency, µM (highest dose often 46.2 µM), for the others: top-dose activity change, negative = growth inhibition, most hits filed as inhibitors | hit rate 15% among 420,000; further: potency means the concentration at half of the fitted maximal effect; on the % scale 0 is the no-effect control and ±100 the full control effect; nearly all actives have a fitted effect of over 55% in size
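DT40 Tdp1-/-;hTDP1 cells, no CPT (DMSO vehicle only), 400 cells/well; compounds pin-transferred; ≥48 hr, 37 °C; CellTiter-Glo 30 min RT dark, luminescence read.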
The depositor's hits bear a star; i = inactive; ? = inconclusive; · = no result given; [ ] = another dose, or the depositor's remark. Most compounds without a hit are left out; they make up all but 19% or so of the library. Unless noted, the call rests on the fitted dose curve; in most records, active means well fitted curve in the direction sought with a large enough effect; inconclusive means small, poorly fitted or top-dose-only effect, or another doubt; inactive means no such curve, though single readings can be large; an effect the other way counts as inactive or inconclusive.

SMILES	BCR signal inh	TDP1 cell CPT	MCF10A rerep	IL1B secr inh	SW480 rerep	TDP1 cell noCPT
COc1ccc2nc(NC(=O)c3ccccc3C(=O)O)sc2c1	?	-2%	16%	4	25%	2%
COc1cccc(OC)c1CC1SC(=O)NC1=O (centres undefined)	3%	-4%	-2%	-6	-8%	-25%
COCCn1c(SCC(=O)NC(=O)NCc2ccccc2)nc2ccccc21	4%	?	-7%	-21	0%[9.22 µM]	?
Cc1ccc(NC(=O)C2CCCN(c3nnc(-n4c(C)ccc4C)s3)C2)c(C)c1 (centres undefined)	·	?	·	·	·	16µM*
CN1CC(=O)N(CC(=O)N2N=C(c3ccc(Cl)cc3)CC2c2ccco2)C1=O (centres undefined)	2%	?	-2%	-4	-7%	?
COc1ccc(N(CC(=O)NCCc2ccccc2)S(=O)(=O)c2ccc(OC)c(OC)c2)cc1	·	-15%	·	·	·	-28%
O=C(/C=C/c1ccc(O)cc1)c1ccccc1	?	-25%	?	?	30%	?
CCOc1ccc2nc(NC(=O)c3nc(SCc4ccccc4F)ncc3Cl)sc2c1	·	-26%	·	·	·	?
C=C1CCN(c2ccc(C(=O)NCc3ccc(C)cc3)cc2[N+](=O)[O-])CC1	?	-24%	-4%	-63*	-1%	-12%
COc1cc(OC)c(OC)cc1CN1CCc2nc(N3CCN(C)CC3)ncc2C1	·	-8%	·	·	·	-5%
COCCCN(C(=O)c1ccccc1F)c1nc(-c2ccc(OC)cc2)cs1	?	?	?	-17	3%	?
Cc1ccc(NC(=O)[C@@H](NC(=O)c2cccc(S(=O)(=O)N3CCOCC3)c2)C(C)C)cc1C	-3%	?	-2%	2	-4%	12µM*
CN1CCN(C(=O)Cn2c(-c3cccs3)cc3cc(Cl)ccc32)CC1	·	?	·	·	·	23µM*
COc1cccc(/C=N/Nc2ncnc3scc(-c4ccccc4)c23)c1O	?	1µM*	13µM*	46	?	1.5µM*
O=C1C=C(NC2=CC3OC(c4ccccc4)OCC3OC2=O)CCC1 (centres undefined)	?	8.2µM*	?	-117*	?	9.2µM*
CC(=O)c1sc(NC(=O)c2ccccc2)nc1-c1ccccc1	-1%	-17%	0.65µM*	0	-56%	-22%
CCC(Sc1nc2ccncc2[nH]1)C(=O)Nc1cc(Cl)ccc1C (centres undefined)	1%	29µM*	0%	15	-5%	18µM*
O=[N+]([O-])c1ccccc1-c1cc(-c2cc(Cl)ccc2O)n[nH]1	6%	?	?	-101*	-25%	?
CN(C)c1ccc(/C=N/NC(=O)c2ccc3c(c2)OCO3)cc1	?	-24%	0%	-28	12%	-7%
Cc1onc(-c2c(F)cccc2Cl)c1C(=O)Nc1ccccc1N1CCOCC1	0%	?	-4%	-17	-8%	23µM*
CCN(C(=O)CSc1nc2ccccc2n1CC(=O)Nc1ccccc1C)c1ccccc1	·	?	·	·	·	21µM*
Cc1ccc(S(=O)(=O)N2CCN(Cc3cccc(F)c3)CC2)cc1	·	-6%	3%	2	1%	-23%
CCOc1ccccc1CNC(=O)Cn1ccc2cc(S(=O)(=O)N3CCCC3)ccc21	-1%	18µM*	10%	?	0%	23µM*
COC(=O)C1Cc2c([nH]c3ccccc23)C2CCC(=O)N12 (centres undefined)	·	3%	·	-5	·	2%
CN(Cc1c(F)cccc1Cl)C(=O)CNC(=O)c1sc2ccccc2c1Cl	3%	-21%	17%	-52*	10%	-24%
SMILES	BCR signal inh	TDP1 cell CPT	MCF10A rerep	IL1B secr inh	SW480 rerep	TDP1 cell noCPT
CC(=O)c1c(C)[nH]c(C(=O)OCC(=O)Nc2nnc(-c3ccccc3)o2)c1C	0%	?	18%	3	-10%	?
CCOc1ccc(NC(=O)COc2nsnc2N2CCOCC2)cc1	-11%	16µM*	1%	7	-17%	13µM*
Cc1ccc2c(c1)C(=O)OC(C(=O)Nc1ccccc1C(=O)O)C2 (centres undefined)	?	-9%	·	·	·	-18%
COc1ccc2c(=O)c(-c3ccccc3)coc2c1	?	?	0%	-7	-5%	?
COc1ccc(Cl)cc1NC(=O)CN(C)C(=O)Cc1ccc(-c2ccccc2)cc1	?	-17%	15%	?	-14%	-8%
Cc1cc(C)nc(/N=C(\N)Nc2cccc([N+](=O)[O-])c2)n1	0%	?	-2%	-97*	-5%	?
COC1=CC(=O)[C@@]2([C@@H]1O)[C@@H](Cl)C[C@]13C(OC)=C(OC)C(=O)C[C@]21CCN3C	2%	1%	-1%	23	-3%	-8%
COc1ccccc1NC(=O)CN1CCC(n2c(C)nc3cc(F)ccc32)CC1	-8%	?	2%	14	-3%	23µM*
CCOC(=O)C1=C(C)NC(SC(C)=O)=NC1c1ccc(OC(C)=O)c(OC)c1 (centres undefined)	·	?	?	9	3%	-20%
COc1ccc(OC)c(S(=O)(=O)N/N=C\c2cn(CC(N)=O)c3ccccc23)c1	-7%	13µM*	?	i	?	?
CC(C)(C)NC(=O)COc1coc(CN2CCN(Cc3ccccc3)CC2)cc1=O	2%	17%	20%	22	1%	-19%
O=C(Nc1ccccc1C(=O)Nc1ccc(Br)cn1)c1ccccc1Cl	1%	15µM*	-1%	?	-13%	?
COc1ccc(/C(N)=N/OC(=O)c2ccc(OC)c([N+](=O)[O-])c2)cc1OC	2%	?	12%	-13	8%	12µM*
CC(=O)c1ccc(NC(=O)COC(=O)CCN2C(=O)c3cccc([N+](=O)[O-])c3C2=O)cc1	5%	-13%	2%	24	0%	-36%
